Screening results deposited in PubChem BioAssay by National Center for Advancing Translational Sciences (NCATS).
Rab9 prom act = activates the Rab9 promoter | Huh7 Rab9 promoter-luciferase reporter, luminescence, 24 h | Potency, µM (series often up to 9.22 µM), for inactives: top-dose activation, negative = inhibition, usual class: activators | 320,000 compounds, 2.8% hits | AID 485297; note: % of control where 0% means no effect; nearly all actives have a fitted effect of over 60% in size
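Rab9 promoter-driven luciferase in stably transfected Huh7 cells; 1500 cells/well rested 2 h, exposed to compound in DMSO for 24 h at 37 °C, 5% CO2. Luminescence read 10 min after adding luciferase reagent at ambient temperature.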
FLuc modulator = firefly luciferase modulation, counter-screen for miR-21 project; P08659; purified FLuc, Km substrates, luminescence inhibition; Potency, µM (doses to about 57.5 µM), for the others: at the highest dose activity change, negative = inhibition, usual class: inhibitors; 360,000 compounds, 6.9% hits; AID 588342;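 note: plate controls were vehicle for no effect and reference inhibitor for full effect; nearly all actives have a fitted effect of over 55% in size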
Target sequence (P08659 whole entry, looked up): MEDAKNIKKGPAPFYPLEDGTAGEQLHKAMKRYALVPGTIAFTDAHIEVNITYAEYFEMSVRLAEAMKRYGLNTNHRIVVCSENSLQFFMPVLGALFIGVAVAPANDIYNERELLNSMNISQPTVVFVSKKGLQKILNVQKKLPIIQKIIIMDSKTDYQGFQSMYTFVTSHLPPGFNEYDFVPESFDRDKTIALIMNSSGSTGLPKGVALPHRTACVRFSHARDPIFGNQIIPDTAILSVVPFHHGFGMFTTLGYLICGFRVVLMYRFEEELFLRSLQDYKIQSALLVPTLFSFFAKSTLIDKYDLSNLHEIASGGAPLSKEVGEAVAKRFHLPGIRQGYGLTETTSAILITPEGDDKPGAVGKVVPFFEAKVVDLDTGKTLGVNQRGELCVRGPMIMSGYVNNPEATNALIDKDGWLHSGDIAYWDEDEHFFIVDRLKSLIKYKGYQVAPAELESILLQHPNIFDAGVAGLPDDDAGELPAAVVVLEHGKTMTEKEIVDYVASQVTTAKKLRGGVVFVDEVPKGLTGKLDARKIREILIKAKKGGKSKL
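Purified P. pyralis luciferase (10nM final) with 10uM D-luciferin and 10uM ATP (Km levels) in 50mM Tris acetate pH 7.5, 10mM Mg acetate, 0.01% Tween-20, 0.05% BSA; qHTS 6-point titration, ~60 µM downward; luminescence read.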
KinaseGlo FLuc = counter-screen: inhibitors of Kinase-Glo firefly luciferase. Q27757. 200,000 compounds, 0.28% hits. Kinase-Glo luciferase, ATP luminescence, 8 min. Potency, µM (doses to about 38.3 µM), for the others: top-dose activity change, negative = inhibition, usual class: inhibitors; note: % is set by controls: 0 for no effect and ±100 for the full control effect; nearly all actives have a fitted effect of over 60% in size
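Kinase-Glo luciferase light output from ATP and luciferin was measured with 10 uM ATP, within the enzyme's linear range. Buffer: 50 mM imidazole pH 7.2, 50 mM KCl, 7 mM MgCl2, 0.01% Tween 20, 0.05% BSA; luminescence read after 8 min at ambient temperature.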
SMN2 splice enh = SMN2 splice variant enhancement; HEK293 SMN2-luciferase splicing reporter, luminescence, 30-36 h; Potency, µM (series often up to 46.1 µM), inactives show top-dose activity change, positive = activation, usual class: activators; 210,000 compounds, 2.8% hits; AID 1458; note: % of control where 0% means no effect; nearly all actives have a fitted effect of over 55% in size
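HEK293 cells carry an SMN2 […]–luciferase reporter in which exon 7 inclusion puts luciferase in frame. Cells were plated 10-12 h before compound addition, then incubated 30-36 h at 37C. ONE-Glo luminescence was read; sodium butyrate at 4.5 mM final served as control.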
ELG1 genotoxic = genotoxicity induction in ELG1-luciferase HEK293T cells | 330,000 compounds, 1.3% hits | AID 504466 | Potency, µM (doses to about 46 µM), for inactives: at the top dose activity change, positive = activation, usual class: activators | HEK293T ELG1-luciferase reporter, luminescence, 16 h; note: % of control where 0% means no effect; nearly all actives have a fitted effect of over 60% in size
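DMSO vehicle served as control against compound-treated ELG1-luciferase HEK293T cells; exposure lasted 16 hr at 37 °C and 5% CO2, followed by ONE-Glo luminescence detection after 30 min.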
NPC1 prom act = activates the NPC1 promoter; Huh7 NPC1 promoter luciferase reporter, 24 h; Potency, µM (series often up to 9.22 µM), for the others: top-dose activation, hits mostly activators; 320,000 compounds, 2.4% hits; note: % of control where 0% means no effect; nearly all actives have a fitted effect of over 60% in size
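Luminescence from an NPC1 promoter-driven luciferase reporter in stably transfected Huh7 cells was measured after 24 h compound treatment at 37 °C, followed by 10 min ambient incubation with luciferase detection reagent.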
* hit, by the source's call; [ ] = another dose, or the depositor's remark. Shown are actives, neighbours in structure and some others; about 7.3% of the full set was active somewhere. Calls come from the whole dose curve; as a rule, active = well fitted curve in the direction sought with a large enough effect; inconclusive = small, poorly fitted or top-dose-only effect, or another doubt; inactive = no such curve, though single readings can be large; an effect the other way counts as inactive or inconclusive. Potency is the fitted concentration of half-maximal effect.

How did CCOc1ccc2nc(N(CCN(CC)CC)C(=O)c3cccc([N+](=O)[O-])c3)sc2c1 do in these assays?
Rab9 prom act: -6.4%; FLuc modulator: 2.0%; KinaseGlo FLuc: 1.6%; SMN2 splice enh: -14.2%; ELG1 genotoxic: 1.2%; NPC1 prom act: -0.5%

Results for CCc1ccc(N2Cc3ccccc3C2)cc1 ?
Rab9 prom act: 3.55µM*; FLuc modulator: 6.01µM*; ELG1 genotoxic: inconclusive; NPC1 prom act: 2.82µM*

What do the screens show for `Cc1ccsc1C(=O)OCc1cc(=O)n2ccsc2n1`?
Rab9 prom act: 1.41µM*; FLuc modulator: 10.7µM*; ELG1 genotoxic: inconclusive; NPC1 prom act: 2.51µM*

How did NCC(=O)CCC(=O)O do in these assays?
Rab9 prom act: -1.5%; FLuc modulator: 0.0%; KinaseGlo FLuc: -6.2%; SMN2 splice enh: -16.6%; ELG1 genotoxic: -4.2%; NPC1 prom act: 12.1%

What do the screens show for `O=C1N=C(N2CCCCC2)S/C1=C\c1ccc(Br)cc1`?
Rab9 prom act: 24.7%; FLuc modulator: inconclusive; ELG1 genotoxic: 2.3%; NPC1 prom act: 18.8%

How did Oc1cc(NCc2cccnc2)ccc1-c1nc2ccccc2o1 do in these assays?
Rab9 prom act: inconclusive; FLuc modulator: 7.57µM*; KinaseGlo FLuc: -0.9%; SMN2 splice enh: 11.2µM*; ELG1 genotoxic: inconclusive; NPC1 prom act: 1.41µM*

What do the screens show for `O=C(NNS(=O)(=O)c1ccc(F)cc1)c1ccc2c(c1)OCO2`?
Rab9 prom act: 2.7%; FLuc modulator: 5.3%; ELG1 genotoxic: -1.6%; NPC1 prom act: 0.2%

Results for COc1cccc(C(=O)O/N=C(\N)c2ccc([N+](=O)[O-])cc2)c1 ?
Rab9 prom act: 29.4%; FLuc modulator: 2.39µM*; KinaseGlo FLuc: -1.1%; SMN2 splice enh: -1.4%; ELG1 genotoxic: 17.1%; NPC1 prom act: 7.7%

Results for Cc1noc(C)c1S(=O)(=O)Nc1ccc2c(c1)C(=O)N([C@H](C)CO)C[C@H](C)[C@@H](CN(C)C(=O)Nc1ccc3c(c1)OCO3)O2 ?
ELG1 genotoxic: 0.3%

What do the screens show for `CC(C)COc1ccc(C(=O)N2CCN(CCc3ccccn3)CC2)cc1`?
FLuc modulator: 2.5%

Results for Cc1cc(C)cc(N=C2NC(=O)/C(=C/c3cccs3)S2)c1 ?
Rab9 prom act: -2.5%; FLuc modulator: -18.7%; KinaseGlo FLuc: 0.7%; SMN2 splice enh: -22.3%; ELG1 genotoxic: 3.2%; NPC1 prom act: 0.8%

Results for Cc1ccsc1/C=N\NC(=O)c1cc(C(C)(C)C)[nH]n1 ?
Rab9 prom act: 2.82µM*; FLuc modulator: 12µM*; KinaseGlo FLuc: -0.3%; SMN2 splice enh: 11.2µM*; ELG1 genotoxic: inconclusive; NPC1 prom act: 2.82µM*

How did COc1ccc(-c2ccc(-c3nnc(-c4cc(OC)ccc4OC)o3)cc2)cc1 do in these assays?
Rab9 prom act: 0.9%; FLuc modulator: 0.4%; KinaseGlo FLuc: -1.5%; SMN2 splice enh: -25.0%; ELG1 genotoxic: 15.7%; NPC1 prom act: -3.7%

What do the screens show for `CC(=O)Nc1ccc2nc3ccccc3nc2c1`?
Rab9 prom act: 3.98µM*; FLuc modulator: 19µM*; ELG1 genotoxic: 20.6µM*; NPC1 prom act: 2.82µM*

What do the screens show for `CCn1cc(S(=O)(=O)c2cc(C)cc(C)c2)c(=O)c2cc(F)c(N3CCCCC3)cc21`?
FLuc modulator: -8.4%

How did COc1ccc(-c2nc3ccccc3o2)cc1NC(=O)COc1ccc(C(C)(C)C)cc1 do in these assays?
FLuc modulator: -1.2%; SMN2 splice enh: 5.01µM*

What do the screens show for `Cc1cc([N+](=O)[O-])ccc1NC(=O)c1ccco1`?
Rab9 prom act: 0.9%; FLuc modulator: -0.2%; KinaseGlo FLuc: -1.1%; ELG1 genotoxic: 3.5%; NPC1 prom act: -3.5%

Results for COC(=O)c1ccc(CSc2nc(N)cc(N)n2)cc1 ?
Rab9 prom act: 29.6%; FLuc modulator: inconclusive; KinaseGlo FLuc: -1.1%; SMN2 splice enh: 7.0%; ELG1 genotoxic: 14.6µM*; NPC1 prom act: 26.2%

How did Fc1ccc(NCc2cccnc2)cc1F do in these assays?
Rab9 prom act: 2.8%; FLuc modulator: 1.2%; KinaseGlo FLuc: 0.4%; SMN2 splice enh: -3.6%; ELG1 genotoxic: 4.3%; NPC1 prom act: -1.8%

How did O=C1/C(=C\c2cccs2)Sc2ccc3ccccc3c21 do in these assays?
Rab9 prom act: 20.1%; FLuc modulator: 0.601µM*; KinaseGlo FLuc: -17.2%; SMN2 splice enh: 15.3%[1.84 µM]; ELG1 genotoxic: 3.66µM*; NPC1 prom act: -2.9%

How did CC(=O)Nc1ccc(S(=O)(=O)N(C)CC(=O)NC2=NCCS2)cc1 do in these assays?
Rab9 prom act: 0.4%; FLuc modulator: 2.2%; KinaseGlo FLuc: 1.9%; SMN2 splice enh: -10.0%; ELG1 genotoxic: 2.5%; NPC1 prom act: 5.3%

How did Cc1ccc(OCC(=O)N/N=C\c2ccc(-c3cccc(C(=O)O)c3)o2)c(C)c1 do in these assays?
Rab9 prom act: 12.6%; FLuc modulator: 6.75µM*; KinaseGlo FLuc: -0.8%; SMN2 splice enh: 28.7%; ELG1 genotoxic: 13.7%; NPC1 prom act: 11.6%

What do the screens show for `COc1cccc(NC(=O)Nc2ccccc2C(N)=O)c1`?
Rab9 prom act: -5.5%; FLuc modulator: 21.3µM*; KinaseGlo FLuc: -25.5%; SMN2 splice enh: 21.6%; ELG1 genotoxic: 0.1%; NPC1 prom act: -2.1%

What do the screens show for `COc1ccccc1CNC(=O)Cn1cnnn1`?
Rab9 prom act: -6.4%; FLuc modulator: 0.5%; ELG1 genotoxic: 2.0%; NPC1 prom act: -1.6%

How did Nc1cc(Cl)nc(N/N=C/c2c(O)ccc3ccccc23)n1 do in these assays?
Rab9 prom act: 2.51µM*; FLuc modulator: 2.69µM*; KinaseGlo FLuc: -3.1%; SMN2 splice enh: inconclusive; ELG1 genotoxic: inconclusive; NPC1 prom act: inconclusive

How did COc1ccc(CN2C(=O)CS/C2=N/N=C/c2ccccc2)cc1 do in these assays?
Rab9 prom act: 23.2%; FLuc modulator: 16.9µM*; ELG1 genotoxic: inconclusive; NPC1 prom act: 15.7%

How did CSc1ccc(NC(=O)Nc2ccccc2C(N)=O)cc1 do in these assays?
Rab9 prom act: inconclusive; FLuc modulator: 1.07µM*; ELG1 genotoxic: inconclusive; NPC1 prom act: inconclusive
